This note sets out measurements from PubChem BioAssay (EPA / NIEHS).

Molecules are shown by their SMILES. Calls of active or inactive are those of the source. The calls were made as follows: active = hit-call score of the fitted dose curve at least 0.9, where 1 is the maximum; inactive = score below 0.9.

Read-out in this assay: Monokine induced gamma interferon (MIG), CXCL9 (gene 4283)
Briefly: BSK_SAg_MIG: BioMAP Diversity Plus: SAg Assay for Monokine induced gamma interferon (MIG) Biomarker Activity (AID 2283092). The conditions noted are these: primary human HUVEC with PBMC; actives raise or lower the signal. As to the method: BSK_SAg is a cell-based, multiplexed-readout assay that uses umbilical vein endothelium and peripheral blood mononuclear cells, a human vascular primary cell co-culture, with measurements taken at 24 hours after chemical dosing in a 96-well plate.BSK_SAg_MIG is an assay component measured in the BSK_SAg assay. It measures MIG antibody related to regulation of gene expression using ELISA technology.Data from the assay component BSK_SAg_MIG was analyzed into 1 assay endpoint. This assay endpoint, BSK_SAg_MIG, was analyzed with bidirectional fitting relative to DMSO as the negative control and baseline of activity. Using a type of binding reporter, gain or loss-of-signal activity can be used to understand changes in the signaling as they relate to the gene CXCL9. Furthermore, this assay endpoint can be referred to as a primary readout, because this assay has produced multiple assay endpoints where this one serves a signaling function. To generalize the intended target to other relatable targets, this assay endpoint is annotated to the cytokine intended target family, where the subfamily is chemotactic factor.
The levels of cell surface (or secreted, indicated by the prefix "s") biomarker endpoints were measured by ELISA. Overt cytotoxicity to cells in confluent adherent cultures (all systems other than the BT system) was assessed by measuring total protein levels using sulforhodamine B (SRB) staining in parallel cultures at the time of biomarker measurements, indicated as SRB endpoints. For proliferation assays for adherent cell types, individual cell types are cultured at sub-confluence and relative cell numbers quantified by SRB staining at time points optimized for each system (48 h: 3C and CASM3C systems; 72 h: BT and HDF3CGF systems; 96 h: SAg system). SRB was performed by staining cells with 0.1% SRB after fixation with 10% TCA and reading wells at 560 nm.Viability and proliferation of PBMC (T cells) was quantified by Alamar Blue reduction for the SAg and BT systems. For PBMC viability (referred to as PBMC Cytotoxicity within the assay endpoint names), cells were plated (75,000/well in a 96-well plate) and then chemical samples added for 1 h before addition of activators, SEB and TSST-1 (20 ng/mL final concentration each). Cells were incubated for 90 h. Then, Alamar Blue (20 uL/well) (Invitrogen, Cat DAL1100) was added for 6 h, and the plates were read with a fluorescence microplate reader at 546/580 nm (excitation/emission). For PBMC proliferation, cells were plated and activated as above but incubated for only 16 h prior to addition of Alamar Blue. Plates were read after 6 h.
On to `OCCO`, for which the outcome was inactive.

Turning to `Cc1cc(F)ccc1-c1cc(N2CC[C@@H](O)[C@H]2CO)ncc1N(C)C(=O)C(C)(C)c1cc(C(F)(F)F)cc(C(F)(F)F)c1`, the AC50 (as a rule, the midpoint of the concentration-response curve, whichever way the signal moves) was 13.1 µM (active).

Turning to `CN(C)c1ccc(C(=C2C=CC(=[N+](C)C)C=C2)c2ccc(N(C)C)cc2)cc1`, the half-maximal activity concentration (AC50) was 1.61 µM (active).

Turning to `c1ccc2n[nH]nc2c1`, the outcome was inactive.

As to `CCO[Si](CCCNC(N)=O)(OCC)OCC`, the outcome was inactive.

On to `CC[C@H](NC(=O)c1cc(F)ccc1NS(=O)(=O)c1cccc2cccnc12)c1ccccc1`, for which the outcome was inactive.

With `CCCCCCCCCCCCO`, the AC50 is 36.3 µM (active).

In the case of `O=C(O)c1ccccc1-n1cc(C(=O)O)c(=O)c2cc(Nc3c(F)cc(F)cc3Cl)c(Cl)cc21`, the outcome was inactive.

Turning to `CCCC(=O)OCCC(C)C`, the outcome was inactive.

For `O=C(O)c1ccccc1C(=O)OCc1ccccc1`, the outcome was inactive.

As to `O=C1CCC(C2CCCCC2)CC1`, the result was inactive.

On to `CCCCOC(=O)c1ccc(O)cc1`, for which the result was inactive.

With `COc1ccc2cc(S(=O)(=O)N[C@H](CC(=O)N[C@H](Cc3ccc(CN4[C@H](C)CCC[C@@H]4C)cc3)C(=O)N(C)C(C)C)c3ccc4c(c3)OCO4)ccc2c1`, the concentration at half-maximal activity (AC50) is 35.2 µM (active).

Consider `O=C(OCCCCCCOC(=O)c1ccccc1)c1ccccc1`, for which the outcome was inactive.

As to `Cc1cccc2ccccc12`, the outcome was inactive.

For `CC1=CC(=O)/C(=C(/C)O)C(=O)O1`, the result was inactive.

Take `O=C=NCCCCCCN=C=O`: the outcome was inactive.

Take `CC(=O)N1CCN(c2ccc(OC[C@H]3CO[C@](Cn4ccnc4)(c4ccc(Cl)cc4Cl)O3)cc2)CC1`: the AC50 was 37.7 µM (active).

For `Cc1ccc2oc(CN(Cc3ccccc3)C(=O)Nc3c(F)cc(F)cc3F)c(-c3ccc(Cl)cc3)c2c1`, the outcome was inactive.

For the compound `CCN(Cc1cccc(S(=O)(=O)O)c1)c1ccc(C(=C2C=CC(=[N+](CC)Cc3cccc(S(=O)(=O)O)c3)C=C2)c2ccccc2S(=O)(=O)[O-])cc1`, the result was inactive.

As to `CC(O)CC(C)(C)O` (stereo not given), the outcome was inactive.

Consider `CCN(Cc1cccnc1)C(=O)c1cccc(Cl)c1[C@]1(C)C(=O)N(Cc2ccc(OC)cc2OC)c2ccc(Cl)cc21`, for which the outcome was inactive.

Regarding `NC(=O)c1nc(-c2cccc(-c3cc(F)ccc3OCC(F)(F)C(F)(F)F)c2)n[nH]1`, the half-maximal activity concentration (AC50) was 40.3 µM (active).

With `O=C(O)Cc1cc(I)c(Oc2ccc(O)c(I)c2)c(I)c1`, the result was inactive.

With `CCCCOC(=O)CC(CC(=O)OCCCC)(OC(C)=O)C(=O)OCCCC`, the outcome was inactive.

With `CCCOC(=O)c1cc(O)c(O)c(O)c1`, the outcome was inactive.

With `CC/C(=C(/CC)c1ccc(O)cc1)c1ccc(O)cc1`, the half-maximal activity concentration (AC50) was 31.9 µM (active).

Turning to `CN1C(=O)N(c2ccccc2Br)Cc2cnc(Nc3ccc4c(c3)OCC(CO)O4)nc21` (stereo not given), the concentration at half-maximal activity (AC50) was 2.89 µM (active).

`Oc1ccc2ccccc2c1`: the outcome was inactive.

With `CCN(CC)C(=O)c1cc(S(=O)(=O)Cc2ccccc2)c(N2CCC(c3ccccc3)CC2)cc1N(CC)CCN(C)C`, the half-maximal activity concentration (AC50) is 15.2 µM (active).

Regarding `CN(C[C@@H](CC[N+]12CCC(C3CCCCC3)(CC1)CC2)c1ccc(Cl)c(Cl)c1)C(=O)c1cc(C(F)(F)F)cc(C(F)(F)F)c1`, the half-maximal activity concentration (AC50) is 27.8 µM (active).

Take `CCCCCCCCN(C)CCCCCCCC`: the result was inactive.

As for `CCOC(=O)O[C@H](C)OC(=O)c1ccc2c(c1)cc(C(=O)NC1CCN(C(C)C)CC1)n2Cc1cc(-c2ccc(Cl)s2)on1`, the concentration at half-maximal activity (AC50) is 8.05 µM (active).

Regarding `OC12N=C(c3ccccc3)SC1Cc1cc(Cl)ccc12` (stereo not given), the result was inactive.

In the case of `Cc1oc2c(NC(=O)c3c(Cl)cccc3Cl)cccc2c1C(C)(C)O`, the result was inactive.

For the compound `Cc1ncc(CO)c(CO)c1O`, the result was inactive.

As for `C[C@]12CC[C@@H]3c4ccc(O)cc4CC[C@H]3[C@@H]1CCC2=O`, the outcome was inactive.

In the case of `c1ccc(C[n+]2cccc3ccccc32)cc1`, the result was inactive.

Regarding `Cc1cn([C@H]2C[C@H](N=[N+]=[N-])[C@@H](CO)O2)c(=O)[nH]c1=O`, the result was inactive.

Regarding `C[C@]12CC[C@@H]3c4ccc(O)cc4CC[C@H]3[C@@H]1CC[C@H]2O`, the outcome was inactive.
